Assay results as given in publication PMC9911399, “Two distinct binding modes provide the RNA-binding protein RbFox with extraordinary sequence specificity”.
Residue numbers refer to the chain shown, from its start. Over roughly 16,000 sequences, “ka relative to ugcaugu” has its median near 0.0091; the highest 2% begin near 0.032. What follows is part of a selection rich in the highest values, with near analogues and random picks from the rest.

T1: RBFOX1 RRM (Homo sapiens, UniProt Q9NWB1 109-208)
T1 sequence: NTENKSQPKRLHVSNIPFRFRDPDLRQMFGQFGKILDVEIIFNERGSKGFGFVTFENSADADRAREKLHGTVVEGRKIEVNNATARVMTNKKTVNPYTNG

B1: CGCAUAC (DNA:RNA)
RNA: GGGAGACCGGAAUUCAGAUUGUCCCGCAUACUUAAAUCCCGUCGUAGCCACCA
DNA 1: CAATCTGAATTCCGGTCTCCC
DNA 2: TGGTGGCTACGACGGGATT
B2: AUGCGCC (DNA:RNA)
RNA: B1 RNA with C25A, G26U, C27G, A28C, U29G, A30C
DNA 1: CAATCTGAATTCCGGTCTCCC
DNA 2: TGGTGGCTACGACGGGATT
B3: AACACCC (DNA:RNA)
RNA: B1 RNA with C25A, G26A, U29C, A30C
DNA 1: CAATCTGAATTCCGGTCTCCC
DNA 2: TGGTGGCTACGACGGGATT
B4: AAUUUUC (DNA:RNA)
RNA: B1 RNA with C25A, G26A, C27U, A28U, A30U
DNA 1: CAATCTGAATTCCGGTCTCCC
DNA 2: TGGTGGCTACGACGGGATT
B5: ACAGCCG (DNA:RNA)
RNA: GGGAGACCGGAAUUCAGAUUGUCCACAGCCGUUAAAUCCCGUCGUAGCCACCA
DNA 1: CAATCTGAATTCCGGTCTCCC
DNA 2: TGGTGGCTACGACGGGATT
B6: UGGGCCG (DNA:RNA)
RNA: B5 RNA with A25U, C26G, A27G
DNA 1: CAATCTGAATTCCGGTCTCCC
DNA 2: TGGTGGCTACGACGGGATT
B7: UGGGGCC (DNA:RNA)
RNA: B5 RNA with A25U, C26G, A27G, C29G, G31C
DNA 1: CAATCTGAATTCCGGTCTCCC
DNA 2: TGGTGGCTACGACGGGATT
B8: UGGGCCC (DNA:RNA)
RNA: B5 RNA with A25U, C26G, A27G, G31C
DNA 1: CAATCTGAATTCCGGTCTCCC
DNA 2: TGGTGGCTACGACGGGATT
B9: UGGGCCU (DNA:RNA)
RNA: B5 RNA with A25U, C26G, A27G, G31U
DNA 1: CAATCTGAATTCCGGTCTCCC
DNA 2: TGGTGGCTACGACGGGATT
B10: UGGCCGU (DNA:RNA)
RNA: B5 RNA with A25U, C26G, A27G, G28C, C30G, G31U
DNA 1: CAATCTGAATTCCGGTCTCCC
DNA 2: TGGTGGCTACGACGGGATT
B11: CUGGGCC (DNA:RNA)
RNA: B5 RNA with A25C, C26U, A27G, C29G, G31C
DNA 1: CAATCTGAATTCCGGTCTCCC
DNA 2: TGGTGGCTACGACGGGATT
B12: GACUUCU (DNA:RNA)
RNA: B1 RNA with C25G, G26A, A28U, A30C, C31U
DNA 1: CAATCTGAATTCCGGTCTCCC
DNA 2: TGGTGGCTACGACGGGATT
B13: UCCAGUC (DNA:RNA)
RNA: B1 RNA with C25U, G26C, U29G, A30U
DNA 1: CAATCTGAATTCCGGTCTCCC
DNA 2: TGGTGGCTACGACGGGATT
B14: AGGCAUA (DNA:RNA)
RNA: B5 RNA with C26G, A27G, G28C, C29A, C30U, G31A
DNA 1: CAATCTGAATTCCGGTCTCCC
DNA 2: TGGTGGCTACGACGGGATT
B15: UGGCAUA (DNA:RNA)
RNA: B1 RNA with C25U, C27G, A28C, U29A, A30U, C31A
DNA 1: CAATCTGAATTCCGGTCTCCC
DNA 2: TGGTGGCTACGACGGGATT
B16: GGCAUUG (DNA:RNA)
RNA: B1 RNA with C25G, A30U, C31G
DNA 1: CAATCTGAATTCCGGTCTCCC
DNA 2: TGGTGGCTACGACGGGATT
B17: AUGUCGU (DNA:RNA)
RNA: B5 RNA with C26U, A27G, G28U, C30G, G31U
DNA 1: CAATCTGAATTCCGGTCTCCC
DNA 2: TGGTGGCTACGACGGGATT
B18: GUCAUGU (DNA:RNA)
RNA: B1 RNA with C25G, G26U, A30G, C31U
DNA 1: CAATCTGAATTCCGGTCTCCC
DNA 2: TGGTGGCTACGACGGGATT
B19: UGGCAUG (DNA:RNA)
RNA: B5 RNA with A25U, C26G, A27G, G28C, C29A, C30U
DNA 1: CAATCTGAATTCCGGTCTCCC
DNA 2: TGGTGGCTACGACGGGATT
B20: UGGCAUC (DNA:RNA)
RNA: B1 RNA with C25U, C27G, A28C, U29A, A30U
DNA 1: CAATCTGAATTCCGGTCTCCC
DNA 2: TGGTGGCTACGACGGGATT
B21: GGCAUGU (DNA:RNA)
RNA: B1 RNA with C25G, A30G, C31U
DNA 1: CAATCTGAATTCCGGTCTCCC
DNA 2: TGGTGGCTACGACGGGATT
B22: AGGCAUC (DNA:RNA)
RNA: B1 RNA with C25A, C27G, A28C, U29A, A30U
DNA 1: CAATCTGAATTCCGGTCTCCC
DNA 2: TGGTGGCTACGACGGGATT
B23: CGGCAUG (DNA:RNA)
RNA: B1 RNA with C27G, A28C, U29A, A30U, C31G
DNA 1: CAATCTGAATTCCGGTCTCCC
DNA 2: TGGTGGCTACGACGGGATT
B24: AGGCAUG (DNA:RNA)
RNA: B5 RNA with C26G, A27G, G28C, C29A, C30U
DNA 1: CAATCTGAATTCCGGTCTCCC
DNA 2: TGGTGGCTACGACGGGATT
B25: ACCGGCA (DNA:RNA)
RNA: B5 RNA with A27C, C29G, G31A
DNA 1: CAATCTGAATTCCGGTCTCCC
DNA 2: TGGTGGCTACGACGGGATT
B26: GUGCGUA (DNA:RNA)
RNA: GGGAGACCGGAAUUCAGAUUGUCCGUGCGUAUUAAAUCCCGUCGUAGCCACCA
DNA 1: CAATCTGAATTCCGGTCTCCC
DNA 2: TGGTGGCTACGACGGGATT
B27: CGUGGAA (DNA:RNA)
RNA: B1 RNA with C27U, A28G, U29G, C31A
DNA 1: CAATCTGAATTCCGGTCTCCC
DNA 2: TGGTGGCTACGACGGGATT
B28: CCCGACG (DNA:RNA)
RNA: B5 RNA with A25C, A27C, C29A
DNA 1: CAATCTGAATTCCGGTCTCCC
DNA 2: TGGTGGCTACGACGGGATT
B29: CGAGUCG (DNA:RNA)
RNA: B5 RNA with A25C, C26G, C29U
DNA 1: CAATCTGAATTCCGGTCTCCC
DNA 2: TGGTGGCTACGACGGGATT
B30: UCGCCGA (DNA:RNA)
RNA: B26 RNA with G25U, U26C, G29C, U30G
DNA 1: CAATCTGAATTCCGGTCTCCC
DNA 2: TGGTGGCTACGACGGGATT
B31: AAGUACG (DNA:RNA)
RNA: B5 RNA with C26A, A27G, G28U, C29A
DNA 1: CAATCTGAATTCCGGTCTCCC
DNA 2: TGGTGGCTACGACGGGATT

What follows are binders tested against T1, RBFOX1 RRM (assay: EMSA; HiTS-Eq, 1 nM pool, 10 min; buffer printed only for the single-RNA assays: 10 mM Tris pH 7.5, 150 mM NaCl, 3.4 mM EDTA, 0.001% NP-40, 30 C). Conditions: tags: His6 N-terminal (pET28a); label: 5' 32P.
In short: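 A pool of RNA with 7 randomized nucleotides, 5′-radiolabelled and with DNA-annealed flanks, was equilibrated at 1 nM for 10 min in 50 µL with purified RbFox RRM, wild type or mutant, across increasing protein concentrations. Free RNA was separated by 8% native PAGE, excised, reverse-transcribed, barcoded by PCR and sequenced. Relative association constants were obtained from read-count changes of each RNA species versus the control reaction and normalised to the cognate motif.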

Row | Binder | binding signal
1 | B1 | 0.0068 KA relative to UGCAUGU
2 | B2 | 0.0101 KA relative to UGCAUGU
3 | B3 | 0.000265 KA relative to UGCAUGU
4 | B4 | 0.00788 KA relative to UGCAUGU
5 | B5 | 0.00101 KA relative to UGCAUGU
6 | B6 | 0.0335 KA relative to UGCAUGU
7 | B7 | 0.0345 KA relative to UGCAUGU
8 | B8 | 0.0266 KA relative to UGCAUGU
9 | B9 | 0.0237 KA relative to UGCAUGU
10 | B10 | 0.023 KA relative to UGCAUGU
11 | B11 | 0.0274 KA relative to UGCAUGU
12 | B12 | 0.0118 KA relative to UGCAUGU
13 | B13 | 0.00851 KA relative to UGCAUGU
14 | B14 | 0.00927 KA relative to UGCAUGU
15 | B15 | 0.0137 KA relative to UGCAUGU
16 | B16 | 0.0108 KA relative to UGCAUGU

Row | Binder | binding signal
17 | B17 | 0.0142 KA relative to UGCAUGU
18 | B18 | 0.0129 KA relative to UGCAUGU
19 | B19 | 0.696 KA relative to UGCAUGU
20 | B20 | 0.0211 KA relative to UGCAUGU
21 | B21 | 0.426 KA relative to UGCAUGU
22 | B22 | 0.0123 KA relative to UGCAUGU
23 | B23 | 0.573 KA relative to UGCAUGU
24 | B24 | 0.662 KA relative to UGCAUGU
25 | B25 | 0.00809 KA relative to UGCAUGU
26 | B26 | 0.0121 KA relative to UGCAUGU
27 | B27 | 0.0142 KA relative to UGCAUGU
28 | B28 | 0.0192 KA relative to UGCAUGU
29 | B29 | 0.0112 KA relative to UGCAUGU
30 | B30 | 0.0122 KA relative to UGCAUGU
31 | B31 | 0.0114 KA relative to UGCAUGU
